{"source": "PubChem BioAssay (EPA / NIEHS)", "note": "Results filed as inconclusive are left out. Calls of active or inactive are those of the source. Rule for the calls: active = hit-call score of the fitted dose curve at least 0.9, where 1 is the maximum; inconclusive = response in the unintended direction; inactive = score below 0.9."}
{"read-out": "HMG-CoA synthase (HMGCS2), HMGCS2 (gene 3158)", "experiment": "CLD_HMGCS2_24hr: CellzDirect (CLD) Gene Expression Assay for HMG-CoA synthase (HMGCS2) at 24 hours (AID 2283691)", "description": "CLD_24hr is a cell-based, multiplexed-readout assay that uses hepatocyte, a human liver primary cell, with measurements taken at 24 hours after chemical dosing in a 96-well plate.CLD_HMGCS2_24hr is one of 16 assay component(s) measured or calculated from the CLD_24hr assay. It is designed to make measurements of mRNA induction, a form of inducible reporter, as detected with chemiluminescence signals by Quantitative Nuclease Protection Assay (qNPA) technology.Data from the assay component CLD_HMGCS2_24hr was analyzed at the endpoint, CLD_HMGCS2_24hr, in the positive analysis fitting direction relative to DMSO as the negative control and baseline of activity. Using a type of inducible reporter, gain-of-signal activity can be used to understand changes in the reporter gene as they relate to the gene HMGCS2. Furthermore, this assay endpoint can be referred to as a primary readout. To generalize the intended target to other relatable targets, this assay endpoint is annotated to the lyase intended target family, where subfamily is HMG-CoA synthase.\nHuman hepatocyte cultures were treated daily for two consecutive days with fresh dosing solutions containing appropriate concentrations of the 320 ToxCast chemicals (chemical identities were blinded to CellzDirect and other ToxCast collaborators), vehicle control (0.2% DMSO), and positive control inducers as summarized in Table 1. Due to the large number of treatment groups and chemicals examined, the ToxCast chemicals were divided into two groups (spanning two independent cultures of hepatocytes from separate donor preparations (Hu778: ToxCast plates 1 and 2; Hu776: ToxCast plates 3 and 4). Each preparation of human hepatocyte cultures was treated with respective vehicle control, medium only control, set of six positive controls/reference chemicals for the five hepatic receptor pathways, and a subset of eight of the ToxCast chemicals (indoxacarb, pyrithiobac-sodium, norflurazon, cyhalofop-butyl, methomyl, thiram, acetochlor, and propiconazole). These replicate data, coupled with internal replicates designed within the blinded ToxCast chemical library, provided additional data to evaluate interindividual differences between hepatocyte preparations and their potential impact on chemical profiles.Cell morphology and integrity were evaluated using phase-contrast microscopy as an indicator of hepatocyte cell health (Tyson & Green, 1987). Cultures for each treatment group (i.e., media, vehicle [0.2% DMSO], positive control inducers [multiple concentrations], and the ToxCast chemicals [multiple concentrations]) were observed and cell morphology was assessed relative to vehicle control cultures at each harvest time point (0, 6, 24, or 48 h). […] Images were evaluated at the conclusion of the study to assess changes in cell integrity and account for the effects of chemical exposure on uncharacteristic changes in concentration-dependent gene expression profiles. The results from these determinations of apparent cytotoxicity were annotated (yes/no) alongside the corresponding qNPA data for reference.At the conclusion of each treatment period, hepatocyte cultures (96-well) were washed with 1 volume of HBSS, lysed by addition of 25 ul ArrayPlate lysis buffer (HTG, Tucson, AZ), and 70 ul/well of Denaturation Oil, denatured by incubation at 95C for 10 min, and frozen at approximately -70C until analysis by nuclease protection assay (qNPA) (Roberts et al., 2007). For qNPA analysis, cell lysates were thawed at 50C for approximately 30 min, qNPA probes were added, and samples were incubated at 95C for 10 min to begin the detection process by denaturing the target RNA, dissociating the duplexes and secondary structure hybridization. At the conclusion of the hybridization period, S1 nuclease reagent was added to each sample to digest all nonprotected nucleotides at 50C for 60-90 min. […]"}
{"molecule": "O=C(O)CCCOc1ccc(Cl)cc1Cl", "outcome": "inactive"}
{"molecule": "COC(=O)c1ccccc1S(=O)(=O)NC(=O)Nc1nc(C)nc(OC)n1", "outcome": "inactive"}
{"molecule": "[2H]C1([2H])[n+]2ccccc2-c2cccc[n+]2C1([2H])[2H]", "outcome": "inactive"}
{"molecule": "CNC(=O)CSP(=S)(OC)OC", "outcome": "inactive"}
{"molecule": "COc1cc(OC)nc(NC(=O)NS(=O)(=O)c2cc(NC=O)ccc2C(=O)N(C)C)n1", "outcome": "inactive"}
{"molecule": "Oc1ccc(Cl)cc1Cc1ccccc1", "outcome": "inactive"}
{"molecule": "O=C(O)C(F)(F)C(F)(F)C(F)(F)C(F)(F)C(F)(F)C(F)(F)C(F)(F)F", "outcome": "inactive"}
{"molecule": "CNC(=O)Oc1cccc(N=CN(C)C)c1", "outcome": "inactive"}
{"molecule": "O=C(O)COc1ccc(Cl)cc1Cl", "AC50": "22.5 nM (active)"}
{"molecule": "N#Cc1c(Cl)c(Cl)c(Cl)c(C#N)c1Cl", "outcome": "inactive"}
{"molecule": "OCCOc1ccccc1", "outcome": "inactive"}
{"molecule": "O=[N+]([O-])/N=C1\\NCCN1Cc1ccc(Cl)nc1", "outcome": "inactive"}
{"molecule": "Oc1cc(Cl)ccc1Oc1ccc(Cl)cc1Cl", "outcome": "inactive"}
{"molecule": "C#CCN1C(=O)COc2cc(F)c(N3C(=O)C4=C(CCCC4)C3=O)cc21", "outcome": "inactive"}
{"molecule": "CCS(=O)(=O)c1cccnc1S(=O)(=O)NC(=O)Nc1nc(OC)cc(OC)n1", "outcome": "inactive"}
{"molecule": "COP(=O)(OC)OC=C(Cl)Cl", "outcome": "inactive"}
